Cycloheximide cs = affects cycloheximide protein synthesis inhibition readout, counter-screen | cell reporter, cycloheximide protein synthesis inhibition counterscreen | max response, % | 300,000 compounds, 12% hits | AID 2314; in the data active = max response mostly above about 13%, no sharp cut-off; inactive = mostly below about 14%; note: read at 38.3 µM for the half of the compounds with a filed dose
TbPYK inhibitor = T. brucei pyruvate kinase inhibition; AID 624173; TbPYK enzyme, Kinase-Glo Plus ATP luminescence, 45 min; Potency, µM (top dose mostly 76.8 µM), most hits filed as inhibitors; Q57TT1; 410,000 compounds, 0.12% hits; note: nearly all actives have a fitted effect of over 50% in size
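Quantitative HTS: titrated library compounds versus trypanosomal pyruvate kinase in TEA buffer (pH 7.2) containing KCl, MgCl2, BSA and Tween-20. Reactions were initiated with ADP, 130 uM final. Kinase-Glo Plus luminescence was read after 45 min at RT.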
Giardia FBPA inh = Giardia lamblia aldolase inhibition; 290,000 compounds, 0.71% hits; purified Giardia FBPA; A8B2U2; Potency, µM (series often up to 59.6 µM), most hits filed as inhibitors; note: nearly all actives have a fitted effect of over 55% in size
Target sequence (A8B2U2 whole entry, looked up): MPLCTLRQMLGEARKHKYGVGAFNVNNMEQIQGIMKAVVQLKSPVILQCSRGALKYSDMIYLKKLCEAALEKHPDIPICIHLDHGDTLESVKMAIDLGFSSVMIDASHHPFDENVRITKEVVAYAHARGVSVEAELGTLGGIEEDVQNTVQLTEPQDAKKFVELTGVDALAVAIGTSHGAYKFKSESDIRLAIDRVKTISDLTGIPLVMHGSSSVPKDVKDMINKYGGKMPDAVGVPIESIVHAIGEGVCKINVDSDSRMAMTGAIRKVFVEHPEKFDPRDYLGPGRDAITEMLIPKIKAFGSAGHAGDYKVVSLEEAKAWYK
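40 nM FBPA preincubated 10 min at RT with compound (up to 57.5 uM final), then substrate plus GAPDH/TPI/NAD/arsenate coupling and diaphorase/resazurin added. Fluorescence read after 20 min at RT, 525/598 nm.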
Sm TGR inh = blocks Schistosoma mansoni thioredoxin glutathione reductase. Q962Y6. purified TGR, DTNB reduction, TNB absorbance 405 nm. AID 485364. 360,000 compounds, 3% hits. Potency, µM (highest dose often 114 µM), actives largely listed as inhibitors; note: nearly all actives have a fitted effect of over 60% in size
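Kinetic colorimetric format: TGR-catalysed, NADPH-driven DTNB reduction monitored via TNB absorbance. Enzyme dispensed at 20 nM; compound exposure 15 min at room temperature before reaction start.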
LmPK inhibitor = inhibitors of Leishmania mexicana pyruvate kinase. purified LmPK, Kinase-Glo ATP luminescence, 1 h. Q27686. Potency, µM (titrated, usually from 57.5 µM), hits mostly inhibitors. 290,000 compounds, 0.37% hits
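Kinase-Glo luminescence read after 1 h RT reaction of 0.1 nM LmPK with 0.5 mM PEP and 0.1 mM ADP. Activity scaled between uninhibited and enzyme-free controls.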
Shiga inhibitor = blocks Shiga toxin action in Vero cells; Vero cells, Shiga toxin protein synthesis inhibition reporter; inhibition, % at 38.7 µM; 290,000 compounds, 9.2% hits; AID 2315; in the data active = inhibition mostly above about 28%, no sharp cut-off; inactive = mostly below about 43%
A number is an active result; . = inactive; ? = inconclusive; / = no result given; + = active, no number; [ ] = dose if it differs, or a comment. The full list was thinned out, with hits kept by preference. Unless noted, calls come from the whole dose curve; as a rule, active = well fitted curve in the direction sought with a large enough effect; inconclusive = small, poorly fitted or top-dose-only effect, or another doubt; inactive = no such curve, though single readings can be large; an effect the other way counts as inactive or inconclusive.

SMILES | Cycloheximide cs | TbPYK inhibitor | Giardia FBPA inh | Sm TGR inh | LmPK inhibitor | Shiga inhibitor
CCOc1ccccc1NC(=O)c1cnn2c(C(F)F)cc(-c3ccccc3)nc12 | / | . | / | . | / | /
CC1(C)CN=C(NCc2ccccc2Cl)S1 | 17.2 | . | . | . | . | 55.1
COC(=O)c1ccc(COc2cccc(OC)c2)o1 | 22 | . | . | . | . | 58
O=C1C2CC=CCC2C(=O)N1c1ccc(NCCc2ccc(Cl)cc2)c([N+](=O)[O-])c1 (stereo not given) | . | . | . | . | . | .
Cn1nccc1C(=O)Oc1ccc(/C=N/NC(=O)c2ccccc2O)cc1 | . | . | . | . | .[11.5 µM] | 75
OC(c1ccc(Cl)c(Cl)c1)c1ncc(-c2ccccc2Cl)[nH]1 (stereo not given) | / | . | / | / | / | /
Cc1ccc(O)c(C(=O)CC(=O)c2cccc(F)c2)c1 | 38 | . | . | . | . | 61
O=C(Nc1ccc(NC(=O)c2cccs2)cc1Cl)c1ccco1 | 38 | . | . | . | .[11.5 µM] | 96
Cc1oc2ncnc(N3CCCCC3)c2c1C(=O)NCC1CCN(Cc2ccccc2F)CC1 | / | . | / | . | / | /
COc1ccc(C2NC(=O)N(C)C3=C2C(=O)N(c2cccc(C(=O)O)c2)C3)cc1 (stereo not given) | / | . | / | . | / | /
O=C(CSc1ncccc1-c1nc2ccccc2[nH]1)Nc1ccc2c(c1)OCCO2 | 67.7 | . | . | . | . | 91.8
CCOC(=O)c1c[nH]n(-c2ccccc2)c1=O | . | . | . | . | . | 29.8
CC1CC(C)(C)Nc2ccc(OC(=O)c3ccco3)cc21 (stereo not given) | 48.8 | . | / | . | . | 121.3
N#Cc1c(-n2ncnc2-c2ccccc2Cl)sc2c1CCCCC2 | / | . | / | . | / | /
Cn1c(CN2CCCC2)nc2cc(NC(=O)C3CCCCC3)ccc21 | . | . | / | . | . | .
CC1(C)CCC[C@@](C)([C@H]2CC[C@]3(C)[C@@H]2[C@H](O)C[C@@H]2[C@@]4(C)CC[C@H](O)C(C)(C)[C@@H]4CC[C@]23C)O1 | . | / | . | / | / | .
Cc1ccc2[nH]c3c(NCCN4CCOCC4)ncnc3c2c1 | 14.1 | . | . | . | . | 52.6
O=C(CSc1nc2scc(-c3ccco3)c2c(=O)n1-c1ccccc1)N1CCOCC1 | . | . | . | 45µM | . | .
COc1ccc(C)cc1Cn1nnc2ccccc21 | / | . | / | . | / | /
CCOC(=O)c1sc(N)c(C(=O)Nc2ccccc2)c1C | 27 | ? | ? | . | . | 46
COc1ccc(/C=N/NC(=O)Cn2ccnc2C)cc1OC | . | . | . | . | . | .
C/C(=N\OC(=O)c1ccc(Cl)c(Cl)c1)c1sc(C)nc1C | . | . | . | . | . | .
CC(=O)Cn1cnc2c(cnn2-c2ccc(C)c(C)c2)c1=O | 54 | . | . | . | . | 91
CN(C)S(=O)(=O)c1ccc(C(=O)NCCOc2ccc(F)cc2)cc1 | 42.2 | . | . | . | . | 84.1
CSc1ccc(CNc2cccc3ccccc23)cc1 | . | . | . | . | . | .
SMILES | Cycloheximide cs | TbPYK inhibitor | Giardia FBPA inh | Sm TGR inh | LmPK inhibitor | Shiga inhibitor
O=C(NC(=S)NCc1cccnc1)c1cc2ccccc2o1 | 30 | . | . | . | . | .
CCCCOc1ccc(C(=O)N/N=C/c2cn[nH]c2-c2ccc(OC)c(OC)c2)cc1 | . | . | . | . | . | .
Clc1ccccc1-c1ccc2ncnc(NCCN3CCOCC3)c2c1 | / | / | . | / | / | /
CC[C@H](C)[C@H](NC(=O)[C@H](C)NC(=O)[C@H](CC(=O)O)NC(=O)[C@H](CO)NC(=O)[C@@H](N)Cc1cnc[nH]1)C(=O)N[C@@H](Cc1ccccc1)C(=O)N[C@H](C(=O)N[C@@H](CCC(N)=O)C(=O)N[C@@H](CCC(N)=O)C(=O)N[C@@H](Cc1ccc(O)cc1)C(=O)N[C@@H](CO)C(=O)N[C@@H](CCCCN)C(=O)N[C@@H](CC(C)C)C(=O)N[C@@H](CC(C)C)C(=O)N[C@@H](C)C(=O)N[C@@H](CCCCN)C(=O)N[C@@H](CC(C)C)C(=O)N[C@@H](C)C(=O)N[C@@H](CC(C)C)C(=O)N[C@@H](CCC(N)=O)C(=O)N[C@@H](CCCCN)C(=O)N[C@@H](Cc1ccc(O)cc1)C(=O)N[C@@H](CC(C)C)C(=O)N[C@@H](C)C(=O)N[C@@H](CO)C(=O)N[C@H](C(=O)N[C@@H](CC(C)C)C(=O)NCC(=O)N[C@@H](CO)C(=O)N[C@@H](CCCNC(=N)N)C(=O)N[C@H](C(=O)N[C@@H](CO)C(=O)N1CCC[C@H]1C(=O)N1CCC[C@H]1C(=O)N1CCC[C@H]1C(N)=O)[C@@H](C)O)[C@@H](C)CC)[C@@H](C)O | . | / | . | / | / | .
Cc1c(C)c2ccc(OCC(=O)Nc3ccccn3)cc2oc1=O | 34 | . | / | . | . | 62
Cc1cccc(N2CCN(C(=O)c3oc(=O)c4ccccc4c3-c3ccccc3)CC2C)c1 (stereo not given) | / | . | / | . | / | /
Cc1ccc(C)c(N2CCN(c3cc(C)nc4c(-c5ccc(Cl)cc5)c(C)nn34)CC2)c1 | / | . | / | . | / | /
CC(=O)c1ccc(N2C(=O)[C@@H]3[C@H](C2=O)[C@H]2c4ccccc4C=NN2[C@@H]3C(C)=O)cc1 | 10 | . | . | . | . | .
C=CCN1C(=O)S/C(=C/c2ccc(Sc3nc4ccccc4[nH]3)o2)C1=O | . | . | . | . | . | .
O=C(N/N=C\c1cn[nH]c1-c1ccc(Cl)cc1)c1cccs1 | 36.1 | . | . | . | . | 81.5
O=C(NNc1nc2ccccc2s1)Nc1ccc(F)cc1 | 61.8 | . | . | . | . | 84.9
CCCN1C(C(=O)c2ccccc2)=C(OC(=O)COc2ccc(C)cc2)c2ccccc2S1(=O)=O | / | . | / | 10µM | / | /
Cc1c(-c2nc(N)nc(Nc3ccccc3F)n2)oc2ccccc12 | 57.1 | . | . | . | . | 186.8
Cc1ccc(NC(=O)CCc2ccccc2)cc1C | / | . | / | / | / | /
O=C(/C=C/c1ccccc1Cl)NCc1ccco1 | 43 | . | .[12.9 µM] | . | . | 63
Cc1c(C(C)NC(=O)c2ccc3nc(Cc4ccccc4F)oc3c2)cnn1C (stereo not given) | 34 | . | / | . | . | 36
Cc1ccc(-c2nnc(Nc3ccc(Br)cc3)c3ccccc23)cc1S(=O)(=O)N1CCOCC1 | / | . | / | . | / | /
Cc1ccc(Cc2c(-c3ccc(Cl)cc3)nc3c(C)cc(Br)cn23)cc1 | / | . | / | / | / | /
O=C(CC(=O)Nc1ccccc1F)Nc1ccccc1F | . | . | . | . | . | .
COC(=O)c1ccccc1NC(=O)c1ccc(COc2ccc(C)c(C)c2)o1 | . | . | . | . | . | .
NC(=O)c1nnn(-c2cccc(C(F)(F)F)c2)c1-c1ccccc1 | . | . | . | . | . | .
O=C(NCC(c1ccco1)N1CCN(c2ccccc2F)CC1)OCc1ccccc1 (stereo not given) | 21 | . | . | . | . | .
CN(O)/C=C/C(=O)c1ccc(Br)cc1 | . | . | . | 8.9µM | . | .
NC(=O)C1CCN(Cc2nc3cc(C(F)(F)F)ccc3c(=O)[nH]2)CC1 | . | . | . | . | . | .
COc1ccc(NC(=O)c2cc(S(=O)(=O)NCCC3=CCCCC3)ccc2F)cc1 | / | . | / | . | / | /
SMILES | Cycloheximide cs | TbPYK inhibitor | Giardia FBPA inh | Sm TGR inh | LmPK inhibitor | Shiga inhibitor
CCOc1cccc(C(=O)NC2=NCCS2)c1 | 39.5 | . | . | . | . | 72.2
Cc1sc(N2CCN(S(=O)(=O)c3ccc4c(c3)NC(=O)CO4)CC2)nc1-c1ccccc1 | . | . | / | . | . | .
O=S(=O)(Cc1noc(-c2ccccc2Cl)n1)c1ccccn1 | 41 | . | . | . | . | 72
O=C(/C=C/c1ccc(OC2CSC2)cc1)c1ccc(Cl)cc1 | . | . | . | . | . | .
O=C(NCCN1CCCCC1)c1ccc2c(c1)OCCO2 | 14 | . | . | . | . | .
O=C(NCc1ccco1)c1c[nH]c2ccc(S(=O)(=O)Nc3ccc(F)cc3F)cc2c1=O | / | . | / | ? | / | /
COc1ccccc1OCc1nc2ccccc2n1C | 51 | . | . | . | . | 134

Screening results deposited in PubChem by National Center for Advancing Translational Sciences (NCATS).
